A short description of assay [1]: ATG_E_Box_CIS: Attagene CIS-FACTORIAL HepG2 Assay for human Enhancer Box (E-box) (AID 2282936). To be noted: HepG2 E-box cis-reporter transcription, actives raise or lower the signal. In a few lines:
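Endogenous transcription factor activity was sensed in human HepG2 liver cells through transfected cis-promoter reporter units. After 24 h of dosing, total RNA was reverse-transcribed and reporter cDNA resolved by capillary electrophoresis.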

Assay [2] can be described thus: ATG_M_61_CIS: Attagene CIS-FACTORIAL HepG2 Assay for M61 Transcription Factor (Internal Marker) (AID 2282937). To be noted: HepG2 Attagene CIS-FACTORIAL M61 internal marker reporter; actives raise or lower the signal. The method, boiled down: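 Background-control endpoint: HepG2 cells with cis-regulated reporter constructs, 24 h exposure, reporter mRNA detected via fluorescent primer extension and capillary electrophoresis; values from bidirectional fitting with DMSO baseline.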

Assay [3] can be described thus: ATG_EGR_CIS: Attagene CIS-FACTORIAL HepG2 Assay for human Early Growth Response 1 (EGR1) (AID 2282938). To be noted: HepG2 Attagene CIS-FACTORIAL EGR reporter mRNA; actives raise or lower the signal. The method, boiled down:
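Endpoint derived by bidirectional fitting versus DMSO vehicle. Method: cis-promoter reporter units transfected into HepG2, 24 h dosing, RNA isolation, RT-PCR with 6-FAM primer extension and HpaI digestion, then capillary electrophoresis fluorescence detection.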

Assay [4] can be described thus: ATG_M_19_CIS: Attagene CIS-FACTORIAL HepG2 Assay for M19 Transcription Factor (Internal Marker) (AID 2282939). To be noted: HepG2 Attagene CIS-FACTORIAL M19 internal marker reporter; actives raise or lower the signal. The method, boiled down:
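Internal marker readout, fitted in both directions against DMSO, from HepG2 cells carrying transfected cis-element reporter constructs; RT-PCR and capillary electrophoresis of reporter mRNA after 24 h exposure.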

Assay [5] can be described thus: ATG_Ets_CIS: Attagene CIS-FACTORIAL HepG2 Assay for human Erythroblast Transformation Specific (ETS) (AID 2282941). To be noted: HepG2 ETS cis-reporter transcription; AC50: actives raise or lower the signal unless noted; outcome: actives raise or lower the signal unless noted. The method, boiled down:
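RT-PCR/capillary electrophoresis fluorescence read-out of reporter mRNA; HepG2 transient multi-reporter transfection; 24 h compound exposure; gain or loss of signal fitted bidirectionally relative to DMSO.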

Assay [6] addresses Hepatocyte nuclear factor 3-beta (Homo sapiens) (UniProt Q9Y261). Put plainly: ATG_FoxA2_CIS: Attagene CIS-FACTORIAL HepG2 Assay for human Forkhead box A2 (FOXA2) (AID 2282942). To be noted: HepG2 cis-reporter transcription factor activity, 24 h; actives raise or lower the signal. In a few lines: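 Measured: reporter mRNA induction or loss in HepG2 transiently carrying multiple cis-regulated reporter units, 24 h after dosing. Quantified by RT-PCR plus capillary electrophoresis, normalised to DMSO.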

Assay [7] in a line: ATG_FoxO_CIS: Attagene CIS-FACTORIAL HepG2 Assay for human Forkhead box O (FoxO) (AID 2282943). To be noted: HepG2 Attagene cis-reporter, FoxO element, mRNA; actives raise or lower the signal. The method, boiled down:
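Values reflect reporter mRNA induction or loss in HepG2 cells 24 h post-dosing, fitted bidirectionally with DMSO as negative control and baseline. Detection used RT-PCR and fluorescence capillary electrophoresis.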

Assay [8] in a line: ATG_GATA_CIS: Attagene CIS-FACTORIAL HepG2 Assay for human GATA Binding Protein (AID 2282944). To be noted: HepG2 GATA cis-element reporter, Attagene multiplex mRNA; actives raise or lower the signal. In a few lines:
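Reporter transcripts from a GATA cis-regulated unit, among multiplexed reporters in transfected HepG2 cells, were measured by RT-PCR with capillary electrophoresis after 24 h dosing. Induction or loss scored relative to DMSO.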

The nature of assay [9]: ATG_GLI_CIS: Attagene CIS-FACTORIAL HepG2 Assay for human Zinc Finger Protein GLI1 (AID 2282945). To be noted: HepG2, Attagene cis-factorial reporter mRNA, GLI element; actives raise or lower the signal. The method, boiled down:
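HepG2 cells transiently transfected with cis-promoter multiplexed reporter units report endogenous transcription factor activity. After 24 h chemical exposure, reporter mRNA was quantified by RT-PCR, 6-FAM labelling, HpaI digestion and capillary electrophoresis, with bidirectional fitting against DMSO.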

For assay [10], the target named is Bile acid receptor (Homo sapiens) (UniProt Q96RI1). Briefly: ATG_IR1_CIS: Attagene CIS-FACTORIAL HepG2 Assay for human Nuclear Receptor Subfamily 1 Group H Member 4 (NR1H4), IR1 submotif (AID 2282946). To be noted: IR1 reporter transcription, actives raise or lower the signal. In a few lines:
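Readout: reporter transcript levels by RT-PCR with fluorescent capillary electrophoresis, from HepG2 cells transiently transfected with multiplexed cis-regulated reporters and dosed 24 h. Gain- or loss-of-signal fitted versus DMSO negative control.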

Assay [11] in a line: ATG_GRE_CIS: Attagene CIS-FACTORIAL HepG2 Assay for human Glucocorticoid Response Elements (GRE) (AID 2282947). To be noted: HepG2 GRE cis-reporter, Attagene multiplex mRNA; AC50: actives raise or lower the signal unless noted; outcome: actives raise or lower the signal unless noted. In a few lines: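 Cells (HepG2) bearing transfected cis-promoter reporter transcription units were treated with chemical for 24 hours. Reporter mRNA was measured via RT-PCR with capillary electrophoresis, and activity was fitted in both directions relative to DMSO.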

The nature of assay [12]: ATG_ISRE_CIS: Attagene CIS-FACTORIAL HepG2 Assay for human Interferon Regulatory Factor 1 (IRF1) binding to an Interferon-Stimulated Response Element (ISRE) (AID 2282948). To be noted: HepG2 ISRE cis-reporter (Attagene), mRNA transcription readout; actives raise or lower the signal. In a few lines:
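Read-out: fluorescent RT-PCR products resolved by capillary electrophoresis, reporting endogenous transcription factor activity via ISRE-driven reporter mRNA in transfected HepG2 cells dosed for 24 h; gain or loss fitted relative to DMSO.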

The nature of assay [13]: ATG_M_32_CIS: Attagene CIS-FACTORIAL HepG2 Assay for M32 Transcription Factor (Internal Marker) (AID 2282949).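 Also: background control marker of the multiplexed CIS panel rather than a real target.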 To be noted: HepG2 Attagene cis-factorial M32 reporter, mRNA; actives raise or lower the signal. The method, boiled down:
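HepG2 transfectants (cis-regulated reporter transcription units) dosed 24 h. Reporter mRNA by RT-PCR plus CE, analysed as gain or loss relative to DMSO.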

A short description of assay [14]: ATG_M_06_CIS: Attagene CIS-FACTORIAL HepG2 Assay for M06 Transcription Factor (Internal Marker) (AID 2282950). To be noted: HepG2 Attagene CIS-FACTORIAL M06 internal marker reporter; actives raise or lower the signal. The method, boiled down: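 Serves as a background control readout. Transfected HepG2 exposed to compounds for 24 h, then reporter transcripts quantified by fluorescent RT-PCR and capillary electrophoresis. Both directions fitted against DMSO baseline.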

Assay [15] has as its target Hypoxia-inducible factor 1-alpha (Homo sapiens) (UniProt Q16665). Briefly: ATG_HIF1a_CIS: Attagene CIS-FACTORIAL HepG2 Assay for human Hypoxia Inducible Factor 1 (HIF1A) (AID 2282951). To be noted: HepG2 Attagene cis-factorial HIF1a reporter transcription; actives raise or lower the signal. In a few lines:
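Dosed 24 h, transfected HepG2 cells yielded total RNA whose reporter transcripts were RT-PCR-amplified and sized by capillary electrophoresis using fluorescent labelling; DMSO defined baseline, with gain and loss of signal both fitted.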

The target of assay [16] is Hepatocyte nuclear factor 6 (Homo sapiens) (UniProt Q9UBC0). Briefly: ATG_HNF6_CIS: Attagene CIS-FACTORIAL HepG2 Assay for human Hepatocyte Nuclear Factor 6 (HNF6) (AID 2282952). To be noted: HepG2 Attagene cis-factorial HNF6 reporter transcription; actives raise or lower the signal. The method, boiled down: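 Using cis-element reporters in HepG2 liver cells, the assay tracks endogenous factor-driven transcription 24 h post-dosing. Signal comes from 6-FAM-labelled, HpaI-digested RT-PCR fragments, with gain or loss scored against DMSO.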

Assay [17] deals with Heat shock factor protein 1 (Homo sapiens) (UniProt Q00613). Briefly: ATG_HSE_CIS: Attagene CIS-FACTORIAL HepG2 Assay for human Heat Shock Transcription Factor 1 (HSE) (AID 2282953). To be noted: HepG2 HSE cis-reporter, Attagene RNA transcription; actives raise or lower the signal. The method, boiled down: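 Endogenous transcription factor activity in transiently transfected HepG2, read as reporter mRNA by RT-PCR with fluorescent capillary electrophoresis after 24 h. Gain or loss of signal fitted versus DMSO baseline.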

The nature of assay [18]: ATG_MRE_CIS: Attagene CIS-FACTORIAL HepG2 Assay for human Metal Responsive Element (MRE) (AID 2282954). To be noted: HepG2 MRE cis-reporter transcription, Attagene multiplex; actives raise or lower the signal. The method, boiled down: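 Cells were transfected with cis-promoter reporter transcription units, then dosed for 24 h. RNA was reverse-transcribed, amplified, fluorescently labelled and resolved by capillary electrophoresis, and activity was fitted in both directions relative to DMSO.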

Assay [19] in a line: ATG_PBREM_CIS: Attagene CIS-FACTORIAL HepG2 Assay for human Phenobarbital-responsive Enhancer Module (PBREM) (AID 2282955). To be noted: HepG2 PBREM cis-reporter, Attagene multiplexed transcription; actives raise or lower the signal. In a few lines: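 Transfected liver-derived HepG2 cells exposed 24 h; PBREM reporter transcript quantified via RT-PCR and capillary electrophoresis, with activity in either direction referenced to DMSO.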

Assay [20] in a line: ATG_ERE_CIS: Attagene CIS-FACTORIAL HepG2 Assay for Estrogen Response Element (ERE) (AID 2282940). To be noted: HepG2 ERE cis-reporter, Attagene RNA transcript; actives raise or lower the signal. In a few lines: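 After 24 h compound treatment, RNA from transfected HepG2 cells was reverse-transcribed, reporter cDNA PCR-amplified, FAM-labelled, HpaI-cut and resolved by capillary electrophoresis. ERE-driven cis reporter transcripts reflect endogenous factors; gain or loss scored against DMSO.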

Each structure is given as a SMILES string. Calls of active or inactive are those of the source. The calls were made as follows: active = hit-call score of the fitted dose curve at least 0.9, where 1 is the maximum; inactive = score below 0.9.

Hypoxia-inducible factor 1-alpha (Homo sapiens), sequence (Q16665 whole entry, looked up): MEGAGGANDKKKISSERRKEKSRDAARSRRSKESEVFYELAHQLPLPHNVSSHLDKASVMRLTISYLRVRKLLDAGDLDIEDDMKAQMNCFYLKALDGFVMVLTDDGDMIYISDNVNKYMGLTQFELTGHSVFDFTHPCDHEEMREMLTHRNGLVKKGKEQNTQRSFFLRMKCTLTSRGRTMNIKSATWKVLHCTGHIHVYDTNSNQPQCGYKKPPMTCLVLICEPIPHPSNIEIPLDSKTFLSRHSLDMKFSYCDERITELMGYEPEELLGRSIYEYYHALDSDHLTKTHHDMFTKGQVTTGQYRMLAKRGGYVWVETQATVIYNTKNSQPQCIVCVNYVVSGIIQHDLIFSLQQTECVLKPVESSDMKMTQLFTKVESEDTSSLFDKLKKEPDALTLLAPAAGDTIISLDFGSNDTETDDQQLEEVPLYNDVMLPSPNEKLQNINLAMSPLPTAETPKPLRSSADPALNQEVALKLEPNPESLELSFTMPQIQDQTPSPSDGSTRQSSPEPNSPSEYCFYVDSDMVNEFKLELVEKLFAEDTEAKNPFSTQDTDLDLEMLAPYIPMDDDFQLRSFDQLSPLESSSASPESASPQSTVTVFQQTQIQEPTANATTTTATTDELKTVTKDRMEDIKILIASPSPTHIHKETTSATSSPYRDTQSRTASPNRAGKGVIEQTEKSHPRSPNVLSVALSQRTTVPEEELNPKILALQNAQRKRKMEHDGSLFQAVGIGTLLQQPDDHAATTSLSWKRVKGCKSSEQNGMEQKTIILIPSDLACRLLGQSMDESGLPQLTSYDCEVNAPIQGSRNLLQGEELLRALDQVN
Hepatocyte nuclear factor 6 (Homo sapiens), sequence (Q9UBC0 whole entry, looked up, the tested form may be a part): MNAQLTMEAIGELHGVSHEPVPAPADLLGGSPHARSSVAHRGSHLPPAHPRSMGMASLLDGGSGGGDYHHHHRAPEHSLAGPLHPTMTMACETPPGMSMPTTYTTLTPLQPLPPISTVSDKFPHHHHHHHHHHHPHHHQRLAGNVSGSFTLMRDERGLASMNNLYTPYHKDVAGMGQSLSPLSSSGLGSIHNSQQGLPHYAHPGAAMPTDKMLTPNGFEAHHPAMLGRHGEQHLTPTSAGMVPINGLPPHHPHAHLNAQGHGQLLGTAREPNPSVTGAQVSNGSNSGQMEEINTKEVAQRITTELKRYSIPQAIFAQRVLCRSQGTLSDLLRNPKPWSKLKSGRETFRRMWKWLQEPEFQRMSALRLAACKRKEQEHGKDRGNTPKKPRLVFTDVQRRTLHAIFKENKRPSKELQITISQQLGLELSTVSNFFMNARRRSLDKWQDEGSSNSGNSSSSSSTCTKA
Bile acid receptor (Homo sapiens), sequence (Q96RI1 whole entry, looked up): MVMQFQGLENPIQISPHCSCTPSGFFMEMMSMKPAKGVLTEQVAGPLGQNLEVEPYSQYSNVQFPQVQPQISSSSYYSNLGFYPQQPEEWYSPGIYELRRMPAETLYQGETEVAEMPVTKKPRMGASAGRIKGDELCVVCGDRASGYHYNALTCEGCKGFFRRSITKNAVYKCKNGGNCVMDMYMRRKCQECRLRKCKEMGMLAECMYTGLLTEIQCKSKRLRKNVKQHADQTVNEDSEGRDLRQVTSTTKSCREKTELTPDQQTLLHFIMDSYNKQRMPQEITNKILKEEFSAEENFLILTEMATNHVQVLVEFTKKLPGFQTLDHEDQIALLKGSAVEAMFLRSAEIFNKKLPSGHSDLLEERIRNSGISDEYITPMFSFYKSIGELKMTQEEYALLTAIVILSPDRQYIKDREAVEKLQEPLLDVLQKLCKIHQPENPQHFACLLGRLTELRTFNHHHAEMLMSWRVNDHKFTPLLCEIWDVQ
Heat shock factor protein 1 (Homo sapiens), sequence (Q00613 whole entry, looked up): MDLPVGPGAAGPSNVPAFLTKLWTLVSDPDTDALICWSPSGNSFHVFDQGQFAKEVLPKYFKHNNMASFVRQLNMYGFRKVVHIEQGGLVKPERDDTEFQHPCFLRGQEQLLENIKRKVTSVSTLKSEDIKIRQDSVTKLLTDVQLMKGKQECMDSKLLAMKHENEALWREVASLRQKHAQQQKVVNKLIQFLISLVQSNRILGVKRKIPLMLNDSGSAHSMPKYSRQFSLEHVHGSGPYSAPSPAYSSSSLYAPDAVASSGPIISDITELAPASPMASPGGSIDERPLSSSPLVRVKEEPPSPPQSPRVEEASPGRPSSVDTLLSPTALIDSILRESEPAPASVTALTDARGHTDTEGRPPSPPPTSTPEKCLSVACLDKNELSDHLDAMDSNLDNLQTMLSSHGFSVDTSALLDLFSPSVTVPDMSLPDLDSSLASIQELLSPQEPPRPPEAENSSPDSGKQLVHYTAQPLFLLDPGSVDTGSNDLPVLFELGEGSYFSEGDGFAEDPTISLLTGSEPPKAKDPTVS
Hepatocyte nuclear factor 3-beta (Homo sapiens), sequence (Q9Y261 whole entry, looked up): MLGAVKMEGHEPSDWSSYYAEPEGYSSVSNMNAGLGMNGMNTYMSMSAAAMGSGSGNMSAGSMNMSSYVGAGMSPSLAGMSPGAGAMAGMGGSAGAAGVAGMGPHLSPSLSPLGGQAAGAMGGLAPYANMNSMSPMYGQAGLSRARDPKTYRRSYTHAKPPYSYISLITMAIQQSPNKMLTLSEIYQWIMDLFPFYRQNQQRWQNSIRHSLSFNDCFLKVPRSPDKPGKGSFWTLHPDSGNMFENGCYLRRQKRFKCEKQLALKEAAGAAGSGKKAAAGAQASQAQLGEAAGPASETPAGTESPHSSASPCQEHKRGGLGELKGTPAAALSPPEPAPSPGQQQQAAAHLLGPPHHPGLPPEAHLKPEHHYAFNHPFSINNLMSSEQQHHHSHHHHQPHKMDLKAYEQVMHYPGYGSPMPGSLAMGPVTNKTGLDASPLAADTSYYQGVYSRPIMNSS

In the case of `O=CC(F)(F)C(F)(F)C(F)(F)F`, the result in assay [1], in [2], in assay [3], in assay [4], in assay [5] and in [6] was inactive. Besides, the molecule was called inactive in assay [7], in assay [8], in assay [9], in assay [10], in assay [11] and in assay [12]. Further, the result in [13], in assay [14], in assay [15], in assay [16], in assay [17] and in [18] was inactive. Further, the result in [19] was inactive.
For the molecule `CCC(=O)C=Cc1ccc(OC)cc1`, the outcome in assay [1], in assay [2], in assay [4], in assay [20], in [5] and in [7] was inactive. Further, the call in assay [8], in [9], in assay [10], in assay [11], in assay [13] and in assay [14] was inactive. The result in [19] was inactive. Moreover, the AC50 in assay [3] is 100 µM (active); in assay [12] it was 100 µM (active); in assay [15] it was 62.7 µM (active); in [16] it was 124 µM (active); in assay [17], 145 µM (active); in assay [18] it was 65.4 µM (active).
In the case of `O=C1OC(=O)c2cc(-c3ccc4c(c3)C(=O)OC4=O)ccc21`, the result in [1], in [2], in [3], in assay [4], in [5] and in assay [6] was inactive. Moreover, the result in assay [7], in assay [8], in [9], in assay [10], in [11] and in assay [12] was inactive. For the same molecule, the molecule was classed as inactive in assay [13], in assay [14], in [15], in assay [16], in [17] and in [18]. Besides, in assay [19], the result was inactive.
Regarding `NC(C(F)(F)F)C(F)(F)F`, the result in assay [1], in assay [2], in assay [3], in assay [4], in assay [20] and in assay [5] was inactive. The outcome in assay [7], in [8], in assay [9], in [10], in assay [11] and in [12] was inactive. Further, the molecule was classed as inactive in assay [13], in [14], in [15], in assay [16], in assay [17] and in assay [18]. The result in assay [19] was inactive.
In the case of `CCCCC=O`, the result in [1], in assay [2], in assay [3], in [4], in assay [5] and in assay [6] was inactive. Further, the molecule was classed as inactive in [7], in assay [8], in assay [9], in assay [10], in [11] and in assay [12]. Besides, the molecule was called inactive in assay [13], in [14], in assay [15], in [16], in [17] and in [18].
For `O=C(O)CCC(F)(F)C(F)(F)C(F)(F)C(F)(F)C(F)(F)F`, the result in assay [1], in assay [2], in assay [3], in [4], in assay [5] and in assay [6] was inactive. Further, the molecule was classed as inactive in assay [7], in assay [8], in assay [9], in assay [10], in assay [11] and in assay [12]. Also, the outcome in assay [13], in assay [14], in assay [15], in assay [16], in assay [17] and in [18] was inactive. The outcome in assay [19] was inactive.
Take `CC(=O)CC(C)C`: the outcome in assay [1], in [2], in assay [3], in assay [4], in assay [5] and in assay [6] was inactive. Further, the molecule was called inactive in [7], in assay [8], in assay [9], in assay [10], in assay [11] and in assay [12]. For the same molecule, the molecule was called inactive in assay [13], in assay [14], in [15], in [16], in assay [17] and in [18]. In [19], the result was inactive.

The values above are taken from PubChem BioAssay (EPA / NIEHS).
